We go through 22 compounds from PubChem BioAssay (NCI).

This is part of a sample that, as a whole, favours compounds with a hit. Of some 83,000 tested, about 20% had one in any assay.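 The test compound was applied at a single concentration to cells in 96-well plates for 48 hours, and percent growth was recorded.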 Unmarked numbers belong to inactive results. The source made the active and inactive calls. Rule for the calls: active = growth percent below 10; inactive = the rest.

Experiment in all cases: NCI-60 one-dose screen, 48 h (100 = growth as untreated, 0 = no growth, -100 = all killed)
What all share (conditions): 10 µM unless noted

Test [1] concerns NCI-H23 lung.
For test [2], the system named is NCI-H226 lung.
In test [3] the test system is NCI-H322M lung.
Test [4] has as its system HOP-62 NSCLC.
For test [5], the system named is NCI-H460 lung.
For test [6], the system named is HOP-92 NSCLC.
For test [7], the system named is NCI-H522 lung.
Test [8] deals with A549/ATCC NSCLC.
The test system of test [9] is 786-0 renal.
Test [10] concerns COLO 205 colon.

For the compound `O=C1C=C(N2C3C4CCC(C4)C32)C(=O)C=C1c1ccccc1` (stereo not given), the growth in [1] is 106%; in test [2], 107%; in test [3], 107%; in [4], 108%; in test [5] it was 90.2%; in [6], 96.9%. In addition, the growth was 51% in test [7], 94.9% in [8], 102% in test [9] and 115% in [10].
As for `C[C@]12CC[C@H]3[C@@H](C[C@@H]4SC(Nc5ccccc5)=N[C@@]45CC(O)CC[C@]35C)[C@@H]1CCC2O` (stereo not given in full), the growth in [1] was 67.3%; in test [2], 63.9%; in [3], 78.4%; in test [4], 34.2%; in test [5], 6.06% (active); in [6], 104%. The growth in [7] was 25.8%; in [8], 57.1%; in test [9], -49.7% (active); in test [10], 57.1%.
Turning to `[Au+].[N-]=C=O.c1ccc(CN2[CH-]N(Cc3ccccc3)C(c3ccccc3)=C2c2ccccc2)cc1`, the growth in test [1] was 79.5%; in test [2], 107%; in test [3] it was 112%; in test [4] it was 116%; in [5], 98.5%; in test [6] it was 81.4%. In addition, the growth in test [7] is 5.83% (active); in test [8] it was 92.7%; in test [9], 90.2%; in [10], 92.5%.
In the case of `COc1ccc(Nc2ccc([N+](=O)[O-])cc2[N+](=O)[O-])cc1CN(CCCl)CCCl`, the growth in [1] is 18.4%; in test [2] it was 39.7%; in test [3] it was 45.8%; in [4] it was 35.8%; in test [5], 7.13% (active); in test [6], 39.2%. For the same compound, the growth in test [7] was 21.1%; in test [8], 33.5%; in test [9], 18.4%; in test [10], 38%.
As for `N#C[Se]Cc1cc(-c2ccccc2)n(-c2ccc(S(N)(=O)=O)cc2)n1`, the growth in test [1] is -18% (active); in test [2], -29.1% (active); in test [3], -5.66% (active); in [4] it was -87.3% (active); in [5], -56.8% (active); in test [6], -61.3% (active). For the same compound, the growth is -7.38% (active) in test [7], -33.1% (active) in test [8], -24.7% (active) in test [9] and -83.4% (active) in test [10].
As for `Cc1c2cc(Cl)c3ccccc3c2c[n+]2ccccc12`, the growth in test [1] is 47.8%; in test [2], 43.5%; in test [3] it was 31.3%; in test [4], 12.3%; in test [5], 55.7%; in [6], 75.4%. Also, the growth in test [7] was 17.1%; in test [8] it was 40.5%; in test [9], 16.1%; in [10], 56.1%.
As to `COc1cc2c(c(OC)c1OC)-c1ccc([O-])c(=O)cc1[C@@H](NC(C)=O)CC2.COc1cc2c(c(OC)c1OC)-c1ccc([O-])c(=O)cc1[C@@H](NC(C)=O)CC2.[Cu+2]`, the growth in [1] was 27.1%; in test [2] it was 37.8%; in [3], 57%; in test [4], 27.4%; in test [5], 5.2% (active); in test [6], 9.89% (active). For the same compound, the growth in test [7] is -24.5% (active); in [8] it was 45.1%; in test [9], 43%; in test [10], 9.04% (active).
As to `CC[C@H](C)[C@@H]([C@@H](CC(=O)N1CCC[C@H]1[C@H](OC)[C@@H](C)C(=O)N[C@H](C)[C@@H](O)c1ccccc1)OC)N(C)C(=O)[C@@H](NC(=O)[C@@H](NC)C(C)C)C(C)C`, the growth is 27.9% in test [1]; 66.9% in test [2]; 50.8% in test [3]; 25.8% in test [4]; 9.17% (active) in test [5]; 11.5% in test [6]. The growth was -36.1% (active) in test [7], 21.4% in test [8], 21.2% in [9] and -72.1% (active) in [10].
On to `CCCCCCCOC(C(=O)OCCN(CC)CC)(c1ccccc1)c1ccccc1`, for which the growth is 87.7% in test [1]; 96.4% in test [2]; 98.7% in test [3]; 89.6% in test [4]; 84.4% in test [5]; 67.6% in test [6]. For the same compound, the growth in test [7] is 73.4%; in [8] it was 90.8%; in test [9] it was 65.8%; in test [10] it was 95.3%.
Consider `C/C(=C\c1ccn(-c2ccc(N)cc2)n1)[C@@H]1C[C@@H]2O[C@]2(C)CCC[C@H](C)[C@H](O)[C@@H](C)C(=O)C(C)(C)[C@@H](O)CC(=O)O1`, for which the growth was 26.1% in test [1]; 31.7% in test [2]; 18.6% in test [3]; 44.7% in test [4]; 13.3% in [5]; 48.7% in test [6]. Besides, the growth is 18.6% in test [7], 29.8% in test [8], 20.2% in [9] and 1.88% (active) in test [10].
Take `CC[C@H](C)[C@@H]1OC(=O)C(C)(C)[C@H](O)[C@H](Cc2ccccc2)OC(=O)[C@H](C(C)C)OC(=O)[C@@H](NC(=O)c2cccc(NC=O)c2O)[C@@H](C)OC1=O`: the growth was 36.4% in [1]; 51.2% in test [2]; 78.9% in test [3]; 45% in [4]; 19% in [5]; 68% in test [6]. Also, the growth in [7] is 38.9%; in test [8], 49.5%; in [9] it was 64.5%; in test [10] it was 43.6%.
Regarding `COC(=O)[C@@H](C)C[C@H](Cc1ccccc1)NC(=O)c1csc([C@@H](C[C@H](C(C)C)N(C)C(=O)C2(NC(=O)[C@H]3CCCCN3C)CCC2)OC(C)=O)n1`, the growth was 18.6% in test [1]; 48.7% in [2]; 43.6% in [3]; 18.8% in [4]; 4.21% (active) in [5]; 2.26% (active) in [6]. Also, the growth in [7] was -13.8% (active); in test [8] it was 15.2%; in test [9], 20.9%; in test [10] it was -59.1% (active).
For the compound `C=CC12CCN(CC1)C(C(O)c1ccnc3ccc(OC)cc13)C2` (stereo not given), the growth in test [1] was 100%; in test [2], 89.3%; in test [3], 93.2%; in [4], 97.5%; in [5], 89%; in test [6], 75.2%. Also, the growth in test [7] was 89%; in test [8], 76.1%; in test [9] it was 79%; in test [10], -91.5% (active).
Regarding `COc1ccc2c(c1)c(-c1nc(-c3cn(C)c4ncccc34)cs1)cn2CCN1CCOCC1`, the growth in test [1] is 40.2%; in [2], 43%; in [3], 62.3%; in test [4] it was 12.5%; in [5], 23.9%; in test [6] it was 31.3%. Further, the growth in test [7] is 19.9%; in [8], 30.5%; in test [9] it was 44.4%; in test [10], 33.2%.
On to `C[N+](C)(C)Cc1cc(Cl)ccc1O`, for which the growth in [1] is 97.7%; in [2], 98.6%; in [3] it was 87.3%; in [4], 101%; in test [5], 110%; in test [6] it was 93.2%. The growth is 80.6% in test [7], 94.6% in [8], 100% in [9] and 107% in test [10].
As to `O=C(O)C(Cl)(Cl)C(F)(F)F`, the growth is 100% in test [1]; 106% in test [2]; 106% in [3]; 111% in [4]; 102% in test [5]; 95.1% in test [6]. For the same compound, the growth in test [7] is 102%; in test [8], 106%; in test [9], 99.1%; in test [10], 124%.
Consider `CNC(=O)Oc1ccc2c(c1)OCO2`, for which the growth was 103% in test [1]; 103% in [2]; 107% in [3]; 102% in test [4]; 106% in test [5]; 108% in test [6]. In addition, the growth is 103% in [7], 100% in [8], 107% in [9] and 103% in test [10].
With `CC1CN1CCCCN1CC1C` (stereo not given), the growth in [1] was 109%; in test [2], 106%; in test [3], 101%; in test [4], 109%; in [5] it was 104%; in test [6] it was 88.2%. In addition, the growth in [7] is 66.4%; in test [8], 101%; in test [9], 103%; in test [10] it was 115%.
Turning to `C=COC(=O)CCN1CC1`, the growth was 100% in [1]; 98.9% in test [2]; 102% in test [3]; 95% in test [4]; 105% in [5]; 111% in [6]. In addition, the growth in [7] was 107%; in test [8], 102%; in test [9], 110%; in [10], 114%.
As to `Cc1ccc(S(=O)(=O)C(Cl)(Cl)Cl)cc1`, the growth in test [1] is 98.3%; in [2], 80.4%; in test [3], 105%; in test [4] it was 90.2%; in [5], 104%; in test [6], 82.3%. Besides, the growth is 76.2% in test [7], 77.2% in [8], 88.5% in test [9] and 99.4% in test [10].
Turning to `NC(CCl)CCl`, the growth is 104% in test [1]; 94.6% in [2]; 102% in test [3]; -100% (active) in test [4]; 110% in test [5]; 109% in test [6]. Further, the growth was 100% in test [7], 102% in test [8], 107% in test [9] and -100% (active) in [10].
`O=[N+]([O-])c1cc([N+](=O)[O-])c(Cl)cc1Cl`: the growth in [1] is -56.4% (active); in test [2], -59% (active); in test [3], 40.6%; in test [4], -73.9% (active); in [5] it was -45.8% (active); in test [6] it was -80.1% (active). Moreover, the growth in test [7] was -69.6% (active); in test [8] it was 39.9%; in [9] it was -67.8% (active); in [10] it was -75.7% (active).
